Assay outcomes as filed in PubChem.
The sample as a whole holds a higher share of hits than the screen did.
Tb PGK inh – blocks T. brucei phosphoglycerate kinase. AID 602233. actives 0.043% (n = 380,000). PGK/GAPDH coupled, Kinase-Glo luminescence, 60 min. Potency, µM (series often up to 57.5 µM), without a hit: at the top dose activity change, negative = inhibition, most hits filed as inhibitors; also: potency is read from the fitted curve at half-maximal effect; nearly all actives have a fitted effect of over 60% in size
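Luminescent ATP detection (Kinase-Glo Plus) follows a 60-minute room-temperature incubation, with wells lacking PGK as controls. Buffer: 100 mM TEA (pH 7.6), 5 mM MgCl2, 0.01% Tween-20. Coupling enzyme GAPDH (100 nM final) supplies unstable 1,3-BPG in-well.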
Tb PFK inh – blocks T. brucei phosphofructokinase; O15648; T. brucei PFK, ADP-Glo luminescence; Potency, µM (top dose mostly 57.5 µM), for the others: at the top dose activity, negative = inhibition, actives largely listed as inhibitors; actives 0.17% (n = 330,000);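 also: potency is read from the fitted curve at half-maximal effect; 0% = uninhibited 1x PFK enzyme wells and -100% = no-enzyme wells; nearly all actives have a fitted effect of over 60% in size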
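In TEA buffer at pH 8.0 with 5 mM MgCl2, enzyme (1.25 nM) converted F6P (0.5 mM) and ATP (0.1 mM) for 45 min at room temperature. ADP product was read by luciferase luminescence.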
PI5P4K alpha inh – blocks human PI5P4K alpha kinase activity; P48426; PI5P4Kalpha enzyme, ADP-Glo luminescence, 60 min; stronger effect = lower value; max response, %; actives 1.2% (n = 330,000); active = max response of -50% or lower; inconclusive = between -30% and -50%; inactive = -30% or higher; also: value at the top dose of about 77 µM
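Compounds were pin-transferred onto PI5P4Kalpha and substrate in HEPES pH 7.4 buffer with EGTA, CHAPS and 5% DMSO. ATP (5 microM final) started the reaction, which ran 60 minutes at room temperature before ADP-Glo detection.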
Pin1 inhibitor – inhibitors of human Pin1 | Pin1 FP peptide displacement, HiFluor488, 10 min | Potency, µM (highest dose often 115 µM), for inactives: at the highest dose activity, negative = inhibition, actives largely listed as inhibitors | actives 0.009% (n = 390,000) | AID 504891; active = well fitted inhibition curve with a large enough effect in the polarisation, with a control signal flat, not every such curve was filed as active; inconclusive = small, poorly fitted or top-dose-only effect, or effect the other way, or a change in a side signal; inactive = no such curve, though single readings can be large or run the other way; the % refers to the polarisation; also: potency is read from the fitted curve at half-maximal effect
Target sequence (Q13526 whole entry, looked up): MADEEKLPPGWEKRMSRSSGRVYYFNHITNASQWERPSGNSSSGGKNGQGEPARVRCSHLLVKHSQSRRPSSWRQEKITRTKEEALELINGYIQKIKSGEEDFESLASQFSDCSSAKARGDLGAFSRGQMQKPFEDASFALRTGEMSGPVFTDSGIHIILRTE
PI4K2A block – blocks human PI4K2A kinase activity. Q9BTU6. purified PI4K2A, ADP-Glo luminescence, 1 h; stronger effect = lower value. activity change, negative = inhibition, % at 76.9 µM. actives 0.13% (n = 420,000). AID 1346378; in the data active = activity change below about -50%; inconclusive = mostly about -30% to -49%;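 also: -100% = wells without enzyme as full effect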
Target sequence (Q9BTU6 whole entry, looked up): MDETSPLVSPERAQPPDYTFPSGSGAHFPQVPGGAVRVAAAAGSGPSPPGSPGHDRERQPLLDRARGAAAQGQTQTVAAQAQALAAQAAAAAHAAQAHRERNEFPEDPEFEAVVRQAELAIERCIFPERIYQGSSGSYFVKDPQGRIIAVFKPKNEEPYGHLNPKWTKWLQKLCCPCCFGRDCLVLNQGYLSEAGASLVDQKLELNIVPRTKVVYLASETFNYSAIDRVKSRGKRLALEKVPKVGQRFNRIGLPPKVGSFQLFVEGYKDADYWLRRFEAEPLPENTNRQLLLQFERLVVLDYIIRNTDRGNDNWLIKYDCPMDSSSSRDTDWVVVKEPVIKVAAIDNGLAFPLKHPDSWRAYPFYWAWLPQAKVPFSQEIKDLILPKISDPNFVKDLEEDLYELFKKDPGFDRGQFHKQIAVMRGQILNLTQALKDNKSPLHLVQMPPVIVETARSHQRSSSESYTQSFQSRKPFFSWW
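ADP-Glo luminescence measured ADP generated by PI4K2A enzyme (4 ug/mL before mixing) with 1.2 mM PI substrate (pre-mix) and 300 microM ATP (pre-mix). Tris pH7.5 buffer with MgCl2, Triton X-100; 1 h reaction at ambient temperature.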
* hit, by the source's call. Unless noted, calls follow the shape of the dose curve; as a rule, active = well fitted curve in the direction sought with a large enough effect; inconclusive = small, poorly fitted or top-dose-only effect, or another doubt; inactive = no such curve, though single readings can be large; an effect the other way counts as inactive or inconclusive. Unless noted, % is scaled to controls: 0 for no effect and ±100 for the full control effect.

`Nc1c(Br)cc(Br)c2c1C(=O)c1c(cccc1S(=O)(=O)O)C2=O` gave Tb PGK inh -19.3%, PI5P4K alpha inh -56.8*, Pin1 inhibitor inconclusive and PI4K2A block -3.9.
Cc1ccc(C(C)(C)C)c(OCCN2CCCC2)c1 was read as Tb PGK inh -2.8%, Tb PFK inh 0.6%, PI5P4K alpha inh 7.4, Pin1 inhibitor -13.8% and PI4K2A block -1.2.
For Cc1oc(-c2ccc(Cl)cc2)cc1-c1nn2c(-c3ccco3)nnc2s1 the results were Tb PFK inh -6.4%.
O=C(CSc1ccc(-c2ccco2)nn1)c1ccc(F)cc1 was read as Tb PGK inh -9.9%, Tb PFK inh -1.8%, PI5P4K alpha inh -68.6* and PI4K2A block -20.7.
`NC(=S)N/N=C/c1cccc(O)c1O` gave Tb PGK inh 9.1%, Tb PFK inh 4.5%, PI5P4K alpha inh 1.0, Pin1 inhibitor 5.9% and PI4K2A block -5.9.
`COCCN=c1scc(-c2ccco2)n1/N=C/c1ccc(O)c(O)c1O` gave Tb PGK inh -24.9%, Tb PFK inh -15.9%, PI5P4K alpha inh -85.3*, Pin1 inhibitor inconclusive and PI4K2A block -10.8.
Screening O=[N+]([O-])c1cc([N+](=O)[O-])c2oc(-c3ccccc3)c(Br)c2c1O returned Tb PGK inh -21.4%, Tb PFK inh -0.6%, PI5P4K alpha inh -101.8* and PI4K2A block -2.1.
c1ccc(-n2c(-c3ccncc3)nnc2-c2cccs2)cc1 was read as Tb PGK inh -9.6%, Tb PFK inh 3.7%, PI5P4K alpha inh 2.4, Pin1 inhibitor -0.3% and PI4K2A block -4.8.
For CCOc1ccc(N=Cc2ccc(N(C)C)cc2)c(O)c1 the results were Tb PGK inh inactive, PI5P4K alpha inh -54.0* and PI4K2A block -12.8.
`Cc1ccc(C(=O)CSc2nc3ccccc3o2)cc1` gave Tb PGK inh -2.0%, Tb PFK inh 0.2%, Pin1 inhibitor 6.4% and PI4K2A block -2.4.
`COc1ccc2nc(NNC(=O)c3cc(=O)c4ccccc4o3)sc2c1` gave Tb PGK inh -7.0%, Tb PFK inh 4.6%, PI5P4K alpha inh -75.5*, Pin1 inhibitor 51.9% and PI4K2A block -4.1.
CCc1ccc(NC(=O)C(C)Sc2nc(-c3ccco3)c(C#N)c(=O)[nH]2)cc1 (stereo unspecified) was read as Tb PGK inh -14.3%, Tb PFK inh 1.1%, PI5P4K alpha inh -57.3*, Pin1 inhibitor -19.3% and PI4K2A block -4.9.
For NC(=O)c1cc2ccc(O)cc2oc1=Nc1ccccc1 the results were Tb PGK inh -13.4%, Tb PFK inh -2.9%, PI5P4K alpha inh -72.2*, Pin1 inhibitor -13.1% and PI4K2A block -21.1.
`O=C(N/N=C/c1cc(O)ccc1Br)c1cccnc1` gave Tb PGK inh -6.5%, Tb PFK inh 2.6%, PI5P4K alpha inh -0.2, Pin1 inhibitor 4.5% and PI4K2A block 1.0.
For N=C1/C(=C\c2ccc(-c3cccc(Cl)c3)o2)C(=O)N=C2SC=C(c3ccccc3)N12 the results were Tb PGK inh -7.0%, Tb PFK inh 0.0%, PI5P4K alpha inh -55.1*, Pin1 inhibitor inconclusive and PI4K2A block -6.5.
For CCN(CC)C(=O)c1csc(COCCO)n1 the results were PI5P4K alpha inh -1.3 and PI4K2A block -1.9.
`Cc1cc(C(=O)O)ccc1-n1c(C)cc(/C=C2\SC(=O)NC2=O)c1C` gave Tb PGK inh 3.8%, Tb PFK inh 2.3%, PI5P4K alpha inh -57.6*, Pin1 inhibitor inconclusive and PI4K2A block -1.9.
Screening CC1(C)CCCN(C(=O)c2coc(=O)c(Br)c2)C1 returned Tb PGK inh 6.31µM*, Tb PFK inh -26.5%, PI5P4K alpha inh -81.5* and PI4K2A block -6.6.
Screening COc1cc(OC)c(OC)cc1/C=C1\Oc2cc(OCC(=O)N3Cc4ccccc4C[C@H]3C(=O)O)ccc2C1=O returned Tb PGK inh -4.4%, Tb PFK inh 12µM*, PI5P4K alpha inh 1.6, Pin1 inhibitor inconclusive and PI4K2A block -0.8.
Screening CCOC(=O)C(=C1Nc2ccccc2N1)n1c(-c2ccco2)nc2ccccc21 returned PI5P4K alpha inh -66.2* and PI4K2A block -14.7.
Cc1ccc(SCc2c(C(=O)N/N=C/c3ccc(C)o3)nnn2-c2nonc2N)cc1 was read as Tb PGK inh 8.0%, PI5P4K alpha inh -54.8* and PI4K2A block -0.2.
COc1ccc(-c2csc(C(O)c3ccc(F)cc3)n2)cc1 (stereo unspecified) was read as PI5P4K alpha inh 0.8 and PI4K2A block -1.3.
`Cn1c(=O)n(Cc2ccc(F)cc2)c(=O)c2c1nc1n2CCCN1C1CCCCC1` gave Tb PGK inh inactive, Tb PFK inh -6.1%, PI5P4K alpha inh 8.4, Pin1 inhibitor 0.2% and PI4K2A block 8.5.
For CCOc1cc(-c2cc(-c3ccc(C)cc3)nc(N)c2C#N)ccc1O the results were Tb PGK inh 3.2%, Tb PFK inh -4.8%, Pin1 inhibitor inconclusive and PI4K2A block -2.7.
Screening Cc1ccc(N(CCC#N)C(=O)CSc2ccc3c(c2)OCCO3)cc1 returned Tb PGK inh -9.9%, Tb PFK inh 0.1%, PI5P4K alpha inh 4.1, Pin1 inhibitor -9.1% and PI4K2A block -15.0.
`O=[N+]([O-])c1ccc(-c2ccn[nH]2)o1` gave Tb PGK inh -2.2%, Tb PFK inh 4.4%, PI5P4K alpha inh -4.4, Pin1 inhibitor -13.8% and PI4K2A block -3.4.
For COC(=O)c1cc(S(=O)(=O)N2CCOCC2)c(Cl)cc1N1CCOCC1 the results were Tb PGK inh -4.0%, Tb PFK inh 3.0%, PI5P4K alpha inh 1.4, Pin1 inhibitor -3.2% and PI4K2A block 3.4.
`Cc1cc(C)c(S(=O)(=O)/N=C2/C=C(SCC(=O)O)C(=O)c3ccccc32)cc1C` gave Tb PGK inh -6.0%, Tb PFK inh -14.0%, PI5P4K alpha inh inconclusive, Pin1 inhibitor inconclusive and PI4K2A block -53.0*.
`CCOC(=O)C1=C(C)N(CCCC(=O)O)C(=O)NC1c1ccccc1OS(=O)(=O)c1ccccc1[N+](=O)[O-]` (stereo unspecified) gave Tb PGK inh -7.6%, PI5P4K alpha inh -75.8*, Pin1 inhibitor -10.0% and PI4K2A block -3.1.
`Cc1ccc(/C=C/C(=O)O)cc1S(=O)(=O)NCCCO` gave Tb PGK inh inactive, Tb PFK inh -0.2%, PI5P4K alpha inh -15.4, Pin1 inhibitor -8.6% and PI4K2A block -4.8.
For CC1(C)Cc2c(sc3ncn(N)c(=N)c23)CO1 the results were Tb PGK inh 25.6%, Tb PFK inh 18.2%, PI5P4K alpha inh -9.3, Pin1 inhibitor 1.2% and PI4K2A block 0.8.
